Assay results as given in PubChem BioAssay.
Activity calls are given as the source filed them. Unless noted, no rule for the calls is given here.

Tests used:
[1] = HepG2 liver cancer cell viability effects, profiling panel, resazurin fluorescence, 24 h, PK04 Diversity Set (AID 1172); details: higher = more signal
[2] = basal S. cerevisiae growth modulation, no modifier, primary screen, OD600, strain BY4716, 24 h, basal condition (AID 1173); details: OD600, 24 h, higher = more signal, called active from +8 up or from −8 down
[3] = MM1S myeloma cell viability, profiling panel, resazurin fluorescence, basal, 24 h, PK04 Diversity Set (AID 1174); details: higher = more signal, called active from +8 up or from −8 down;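 also: MM1S multiple myeloma cell line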
[4] = target: Dihydroorotate dehydrogenase (quinone), mitochondrial (Plasmodium falciparum (isolate 3D7)) (UniProt Q08210); test: PfDHODH enzyme inhibitors, primary screen, biochemical, C-terminal His tag, absorbance 600 nm (AID 1175); details: DCIP absorbance 600 nm, higher = more signal, called active from +8 up or from −8 down;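 also: recombinant parasite enzyme with a five histidine tag at its C terminus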
Sequence of Dihydroorotate dehydrogenase (quinone), mitochondrial (Plasmodium falciparum (isolate 3D7)) (Q08210 whole entry, looked up): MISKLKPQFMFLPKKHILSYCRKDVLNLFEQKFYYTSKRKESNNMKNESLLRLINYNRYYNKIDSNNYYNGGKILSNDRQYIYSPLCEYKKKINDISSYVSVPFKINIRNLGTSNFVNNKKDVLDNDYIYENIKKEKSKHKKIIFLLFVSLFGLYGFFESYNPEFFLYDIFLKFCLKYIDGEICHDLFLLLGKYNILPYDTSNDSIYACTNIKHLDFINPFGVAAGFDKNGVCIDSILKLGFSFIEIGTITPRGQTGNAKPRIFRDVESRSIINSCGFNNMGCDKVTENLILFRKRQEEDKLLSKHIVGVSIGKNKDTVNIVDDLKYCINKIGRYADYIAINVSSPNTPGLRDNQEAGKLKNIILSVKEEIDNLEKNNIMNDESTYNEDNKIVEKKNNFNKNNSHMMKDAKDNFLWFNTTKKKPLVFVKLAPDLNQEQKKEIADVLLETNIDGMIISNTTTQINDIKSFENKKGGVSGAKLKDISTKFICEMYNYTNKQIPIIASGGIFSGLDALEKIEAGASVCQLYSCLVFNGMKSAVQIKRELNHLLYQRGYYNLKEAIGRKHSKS

[5] = P. aeruginosa biofilm formation inhibitors, primary screen, strain PAO1, LB-PBS medium, absorbance 600 nm (AID 1176); details: P. aeruginosa PAO1 growth/biofilm, A600, 12 h; higher = more signal
[6] = S. cerevisiae RM11-1a growth modifiers, primary screen, strain RM11-1a, OD600, basal, 24 h (AID 1177); details: OD600, 24 h, higher = more signal, called active from +8 up or from −8 down;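 also: cultures grown under basal conditions with no added stressor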
[7] = E. coli acrAB mutant growth effects, primary screen, E. coli filamentation inducers, strain DRC39, OD650, 24 h (AID 1178); details: higher = more signal, called active from +8 up or from −8 down;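 also: growth measured as culture turbidity by optical density at 650 nm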
[8] = E. coli acrAB mutant growth effects, primary screen, E. coli filamentation inducers, strain DRC39, OD650, 48 h (AID 1179);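 also: screen aims at cell division blockers that make cells filament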; details: E. coli DRC39 delta-acrAB growth, higher = more signal, called active from +8 up or from −8 down
[9] = RPMI8226 myeloma cell viability, profiling panel, resazurin fluorescence, basal, 24 h, PK04 Diversity Set (AID 1180); details: higher = more signal;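 also: RPMI8826 multiple myeloma cell line at 5000 cells per well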
[10] = target: E3 ubiquitin-protein ligase XIAP (Homo sapiens) (UniProt P98170); test: XIAP binders, primary screen, biophysical, small-molecule microarray, fluorescence 635 nm (AID 1181); details: small-molecule microarray binding, higher = more signal;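 also: score merges 667 nm emission and signal to noise over triplicate slides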
Sequence of E3 ubiquitin-protein ligase XIAP (Homo sapiens) (P98170 whole entry, looked up): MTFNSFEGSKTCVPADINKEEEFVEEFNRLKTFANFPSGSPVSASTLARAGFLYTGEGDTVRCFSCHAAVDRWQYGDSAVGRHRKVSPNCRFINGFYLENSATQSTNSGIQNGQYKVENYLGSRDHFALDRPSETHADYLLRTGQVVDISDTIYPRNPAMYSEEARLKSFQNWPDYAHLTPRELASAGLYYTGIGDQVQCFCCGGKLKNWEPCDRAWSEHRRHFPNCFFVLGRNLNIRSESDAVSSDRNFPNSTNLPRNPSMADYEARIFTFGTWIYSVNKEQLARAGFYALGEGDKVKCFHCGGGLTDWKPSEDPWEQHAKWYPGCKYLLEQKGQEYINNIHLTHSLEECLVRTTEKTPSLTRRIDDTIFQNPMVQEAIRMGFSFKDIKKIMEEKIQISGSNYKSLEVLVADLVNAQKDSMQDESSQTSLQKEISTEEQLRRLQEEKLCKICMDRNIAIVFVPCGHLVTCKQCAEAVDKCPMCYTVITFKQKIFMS

[11] = tested on: XIP peptide (Xip251-270) binding; test: small-molecule binders of XIP peptide, primary screen, biochemical, small-molecule microarray, fluorescence 635/667 nm, 0.1 µg/mL protein (AID 1182); details: fluorescent protein binding, 635 nm, higher = more signal, called active from +8 up or from −8 down
XIP peptide (Xip251-270) = test: small-molecule binders of XIP peptide, primary screen, biochemical, small-molecule microarray, fluorescence 635/667 nm, 0.5 µg/mL protein (AID 1183); details: small-molecule microarray binding, fluorescence 635 nm; higher = more signal
[12] = Plasmodium falciparum growth inhibition, primary screen, strain 3D7, DAPI fluorescence, 100 nL (AID 1184);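 also: parasites grown inside human red blood cells in medium with human serum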; details: P. falciparum 3D7 growth, 3 d, higher = more signal
[13] = target: Homeobox protein Hox-A13 (Mus musculus) (UniProt Q62424); test: inhibitors of HoxA13-DNA binding, primary screen, biochemical, fluorescence polarization, labeled oligonucleotide (AID 1185); details: 15 min, higher = more signal, called active from +8 up or from −8 down
Sequence of Homeobox protein Hox-A13 (Mus musculus) (Q62424 whole entry, looked up): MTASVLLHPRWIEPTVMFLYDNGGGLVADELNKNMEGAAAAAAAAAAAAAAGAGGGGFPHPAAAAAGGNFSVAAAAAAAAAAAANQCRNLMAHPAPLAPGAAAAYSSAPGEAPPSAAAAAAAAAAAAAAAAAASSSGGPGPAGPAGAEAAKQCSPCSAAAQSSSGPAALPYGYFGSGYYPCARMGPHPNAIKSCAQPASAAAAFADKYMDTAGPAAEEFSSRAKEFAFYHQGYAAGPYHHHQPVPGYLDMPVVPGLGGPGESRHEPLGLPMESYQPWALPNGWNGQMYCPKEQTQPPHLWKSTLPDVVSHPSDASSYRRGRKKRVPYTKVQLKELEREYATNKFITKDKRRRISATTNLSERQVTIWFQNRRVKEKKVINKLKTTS

[14] = inhibitors of hydroxyurea-induced Chk1 phosphorylation, primary screen, imaging, HeLa, phospho-Chk1 antibody, percent positive cells (AID 1186); details: hydroxyurea-induced phospho-Chk1 immunofluorescence imaging, higher = more signal
[15] = inhibitors of hydroxyurea-induced Chk1 phosphorylation, primary screen, imaging, HeLa, phospho-Chk1 nuclear intensity (AID 1187); details: hydroxyurea-induced phospho-Chk1 immunofluorescence imaging, higher = more signal

Row | SMILES | z-score [1] | z-score [2] | z-score [3] | composite z-score [4] | z-score [5] | z-score [6] | z-score [7] | z-score [8] | z-score [9] | composite z-score [10] | composite z-score [11] | composite z-score (XIP peptide (Xip251-270)) | z-score [12] | z-score [13] | z-score [14] | z-score [15]
1 | C=C(/C(=C/C[C@@H](OC(=O)c1ccncc1)c1ccccc1OCCO)c1cc(C(=O)OC)ccc1OC)C(C)C | -0.0182 | -0.0905 (inactive) | -0.9 (inactive) | -1.82 (inactive) | 0.424 (inactive) | -0.0487 (inactive) | 0.315 (inactive) | 0.227 (inactive) | -0.722 | 0.153 | 0.214 (inactive) | 0.596 | -2.94 | -3.84 (inactive) | -1.77 (inactive) | -1.86 (inactive)
2 | C=CCN1Cc2ccccc2C[C@@]2(N=C(c3ccc(OCCCO)cc3)O[C@H]2c2ccccc2)C1=O | 0.211 | -5.82 (inactive) | -3.09 (inactive) | -0.13 (inactive) | 0.535 (inactive) | 0.0893 (inactive) | -0.137 (inactive) | 0.468 (inactive) | -4.81 | -0.031 | 0.247 (inactive) | 0.691 | -2.09 | -3.98 (inactive) | -0.468 (inactive) | -0.399 (inactive)
3 | CC(C)(C)OC(=O)CC[C@@]1(C(=O)O)N=C(c2ccc(OCCCO)cc2)O[C@@H]1c1ccccc1 | 0.0648 | 0.313 (inactive) | 0.0375 (inactive) | 0.904 (inactive) | -0.043 (inactive) | 1.4 (inactive) | 0.0847 (inactive) | -0.202 (inactive) | 0.56 | -0.0918 | 0.0877 (inactive) | 0.84 | 0.274 | -2.94 (inactive) | -0.0016 (inactive) | 0.18 (inactive)
4 | CN(C)CCCN1C(=O)[C@@]2(c3ccc([N+](=O)[O-])cc3)CC(=O)N(CC34CC5CC(CC(C5)C3)C4)[C@@H]2c2ccc(CO)cc21 | -0.349 | 0.24 (inactive) | -0.752 (inactive) | -7.42 (inactive) | -0.121 (inactive) | 0.536 (inactive) | 0.384 (inactive) | 0.567 (inactive) | -0.959 | -0.02 | -0.0347 (inactive) | 0.35 | -0.428 | -2.47 (inactive) | -0.411 (inactive) | -0.112 (inactive)
5 | COCCOC(=O)N1C(=O)[C@@]2(c3cc(C#CC4(O)CCCCCC4)ccc31)[C@H](C(=O)N1CCCCCCC1)[C@H]1C(=O)O[C@H](c3ccccc3)[C@H](c3ccccc3)N1[C@@H]2c1ccc(OCCO)cc1 | 0.304 | 0.397 (inactive) | 0.67 (inactive) | -2.1 (inactive) | 2.03 (inactive) | 1.51 (inactive) | -0.151 (inactive) | 0.201 (inactive) | 0.918 | 0.293 | 1.72 (inactive) | 0.838 | -2.3 | -15.8 (active) | 0.331 (inactive) | 0.805 (inactive)
6 | Cc1ccc(F)cc1S(=O)(=O)N[C@@H]1CCN(Cc2ccc(OC(C)C)cc2)C1 | -0.917 | -8.98 (active) | -2.09 (inactive) | -0.0588 (inactive) | -0.225 (inactive) | 0.652 (inactive) | -20 (active) | -19.8 (active) | -0.945 | -0.0794 | -0.46 (inactive) | -0.701 | -0.85 | -5.27 (inactive) | 0.239 (inactive) | 1.54 (inactive)
7 | COc1ccc([Si](C)(C)[C@H]2[C@H](CCn3cc([C@H](O)c4ccccc4)nn3)O[C@@]3(C(=O)N(Cc4ccc(N5CCOC5=O)cc4)c4ccccc43)[C@@H]2C)cc1 | -0.27 | 0.574 (inactive) | -0.412 (inactive) | 0.624 (inactive) | 1.04 (inactive) | 2.18 (inactive) | 0.205 (inactive) | 0.139 (inactive) | 0.129 | -0.171 | -0.47 (inactive) | 0.103 | -2.29 | -2.28 (inactive) | -0.138 (inactive) | -0.0848 (inactive)
8 | C=CCOC(=O)[C@@H]1[C@H]2C(=O)O[C@H](c3ccccc3)[C@H](c3ccccc3)N2[C@H](c2ccc(OCCOC(=O)[C@H]3C[C@H]4C(=O)N[C@@H](CC(C)C)C(=O)N4[C@H]3c3ccc(O)cc3)cc2)[C@@]12C(=O)Nc1ccc(I)cc12 | 0.206 | 1.26 (inactive) | 0.219 (inactive) | 0.106 (inactive) | 2.44 (inactive) | 1.6 (inactive) | 0.869 (inactive) | 1.2 (inactive) | 0.597 | 0.0819 | 0.234 (inactive) | 0.828 | -1.79 | 0.981 (inactive) | -0.25 (inactive) | -0.115 (inactive)
9 | CC=CC(O)C1C=CC2C(=O)N(C)C(=O)C2N1N1CCCCC1 (centres undefined) | -0.245 | 0.383 (inactive) | -0.986 (inactive) | -0.811 (inactive) | 0.378 (inactive) | -0.714 (inactive) | -1.07 (inactive) | -0.923 (inactive) | -1.36 | -0.114 | 0.102 (inactive) | 0.759 | 0.884 | -7.38 (inactive) | 0.436 (inactive) | -0.297 (inactive)
